PMC12820563, “FoxP3 forms a head-to-head dimer in vivo and stabilizes its multimerization on adjacent microsatellites”
In all, about 16,000 sequences were measured (“rpm ratio (pull-down/input)”: median about 0.94, highest 2% from about 1.7 on). The sample as a whole holds a higher share of the highest values than the screen did.

Target: T1, MBP-FoxP1dN (Mus musculus, UniProt P58462 326-579)
T1 sequence: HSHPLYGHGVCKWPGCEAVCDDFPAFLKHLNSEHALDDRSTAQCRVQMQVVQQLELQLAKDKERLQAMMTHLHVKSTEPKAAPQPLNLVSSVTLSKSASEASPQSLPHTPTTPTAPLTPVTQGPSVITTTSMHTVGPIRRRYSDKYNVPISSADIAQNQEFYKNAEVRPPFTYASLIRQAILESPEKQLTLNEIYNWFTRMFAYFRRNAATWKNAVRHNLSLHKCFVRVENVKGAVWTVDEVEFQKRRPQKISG
Test: PD-seq (MBP pull-down with sequencing); 20 mM Tris-HCl pH 7.5, 100 mM NaCl, 1.5 mM MgCl2, 0.4 uM protein, 0.1 uM dsDNA library, 30 min, room temperature, amylose pull-down; high values mean tight binding
Conditions: protein: recombinant; tags: His6-MBP; chain copies: 2; dsDNA, one strand shown
Method in brief: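 E. coli-expressed mouse FoxP3 or FoxP1 fragment, N-terminus removed and tagged with His6-MBP, was used at 0.4 µM against 0.1 µM of a Klenow-filled degenerate double-stranded DNA library. After 30 min at room temperature in Tris pH 7.5 buffer with NaCl and MgCl2, complexes were pulled down on amylose resin and washed three times. Binding is pull-down over input reads-per-million enrichment from pooled replicates of the proteinase K-released, PCR-barcoded, Illumina-sequenced DNA.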

Sequence | binding signal
GATGATTGTTCTCCCAGCTGATGAATTGTCCCTCTCGAGTAAACAAATTTTCCTAATCTTTCTGTTCAAGCGCCATCTAC | 0.967 RPM ratio (pull-down/input)
GATGATTGTTCTCCCAGCTGATGAATTATTTGCGTCGAGTAAACAAATTTTCCTAATCTTTCTGTTCAAGCGCCATCTAC | 1.66 RPM ratio (pull-down/input)
GATGATTGTTCTCCCAGCTGATGAATTTGCGTTGTCGAGTAAACAAATTTTCCTAATCTTTCTGTTCAAGCGCCATCTAC | 1.29 RPM ratio (pull-down/input)
GATGATTGTTCTCCCAGCTGATGAATTTTGAAAATCGAGTAAACAAATTTTCCTAATCTTTCTGTTCAAGCGCCATCTAC | 1.14 RPM ratio (pull-down/input)
GATGATTGTTCTCCCAGCTGATGAATTTTTATGTTCGAGTAAACAAATTTTCCTAATCTTTCTGTTCAAGCGCCATCTAC | 1.37 RPM ratio (pull-down/input)
GATGATTGTTCTCCCAGCTGATGAATTGGTGTCGTCGAGTAAACAAATTTTCCTAATCTTTCTGTTCAAGCGCCATCTAC | 1.04 RPM ratio (pull-down/input)
GATGATTGTTCTCCCAGCTGATGAATTTCGCATTTCGAGTAAACAAATTTTCCTAATCTTTCTGTTCAAGCGCCATCTAC | 1.28 RPM ratio (pull-down/input)
GATGATTGTTCTCCCAGCTGATGAATTTAATATGTCGAGTAAACAAATTTTCCTAATCTTTCTGTTCAAGCGCCATCTAC | 0.979 RPM ratio (pull-down/input)
GATGATTGTTCTCCCAGCTGATGAATTATTATTCTCGAGTAAACAAATTTTCCTAATCTTTCTGTTCAAGCGCCATCTAC | 1.45 RPM ratio (pull-down/input)
GATGATTGTTCTCCCAGCTGATGAATTGTACCACTCGAGTAAACAAATTTTCCTAATCTTTCTGTTCAAGCGCCATCTAC | 0.996 RPM ratio (pull-down/input)
GATGATTGTTCTCCCAGCTGATGAATTTCCAATGTCGAGTAAACAAATTTTCCTAATCTTTCTGTTCAAGCGCCATCTAC | 0.862 RPM ratio (pull-down/input)
GATGATTGTTCTCCCAGCTGATGAATTTTAGGGGTCGAGTAAACAAATTTTCCTAATCTTTCTGTTCAAGCGCCATCTAC | 0.805 RPM ratio (pull-down/input)
GATGATTGTTCTCCCAGCTGATGAATTGTTCTATTCGAGTAAACAAATTTTCCTAATCTTTCTGTTCAAGCGCCATCTAC | 1.34 RPM ratio (pull-down/input)
GATGATTGTTCTCCCAGCTGATGAATTTGTATTCTCGAGTAAACAAATTTTCCTAATCTTTCTGTTCAAGCGCCATCTAC | 1.44 RPM ratio (pull-down/input)
GATGATTGTTCTCCCAGCTGATGAATTCGATCATTCGAGTAAACAAATTTTCCTAATCTTTCTGTTCAAGCGCCATCTAC | 0.949 RPM ratio (pull-down/input)
GATGATTGTTCTCCCAGCTGATGAATTTGCTATGTCGAGTAAACAAATTTTCCTAATCTTTCTGTTCAAGCGCCATCTAC | 1.06 RPM ratio (pull-down/input)
GATGATTGTTCTCCCAGCTGATGAATTTATCTGATCGAGTAAACAAATTTTCCTAATCTTTCTGTTCAAGCGCCATCTAC | 1.07 RPM ratio (pull-down/input)
GATGATTGTTCTCCCAGCTGATGAATTAGAAAGTTCGAGTAAACAAATTTTCCTAATCTTTCTGTTCAAGCGCCATCTAC | 0.938 RPM ratio (pull-down/input)
GATGATTGTTCTCCCAGCTGATGAATTGATTCACTCGAGTAAACAAATTTTCCTAATCTTTCTGTTCAAGCGCCATCTAC | 1.03 RPM ratio (pull-down/input)
GATGATTGTTCTCCCAGCTGATGAATTATGGCGATCGAGTAAACAAATTTTCCTAATCTTTCTGTTCAAGCGCCATCTAC | 0.99 RPM ratio (pull-down/input)
GATGATTGTTCTCCCAGCTGATGAATTCAACACATCGAGTAAACAAATTTTCCTAATCTTTCTGTTCAAGCGCCATCTAC | 1.3 RPM ratio (pull-down/input)

Sequence | binding signal
GATGATTGTTCTCCCAGCTGATGAATTAAAACGATCGAGTAAACAAATTTTCCTAATCTTTCTGTTCAAGCGCCATCTAC | 0.959 RPM ratio (pull-down/input)
GATGATTGTTCTCCCAGCTGATGAATTACTATTTTCGAGTAAACAAATTTTCCTAATCTTTCTGTTCAAGCGCCATCTAC | 2.29 RPM ratio (pull-down/input)
GATGATTGTTCTCCCAGCTGATGAATTGTTTATTTCGAGTAAACAAATTTTCCTAATCTTTCTGTTCAAGCGCCATCTAC | 2.77 RPM ratio (pull-down/input)
GATGATTGTTCTCCCAGCTGATGAATTGAATGTTTCGAGTAAACAAATTTTCCTAATCTTTCTGTTCAAGCGCCATCTAC | 1.01 RPM ratio (pull-down/input)
GATGATTGTTCTCCCAGCTGATGAATTCATATTGTCGAGTAAACAAATTTTCCTAATCTTTCTGTTCAAGCGCCATCTAC | 1.9 RPM ratio (pull-down/input)
GATGATTGTTCTCCCAGCTGATGAATTTAGTCTCTCGAGTAAACAAATTTTCCTAATCTTTCTGTTCAAGCGCCATCTAC | 0.934 RPM ratio (pull-down/input)
GATGATTGTTCTCCCAGCTGATGAATTAAGCGCATCGAGTAAACAAATTTTCCTAATCTTTCTGTTCAAGCGCCATCTAC | 1.27 RPM ratio (pull-down/input)
GATGATTGTTCTCCCAGCTGATGAATTATTTAAATCGAGTAAACAAATTTTCCTAATCTTTCTGTTCAAGCGCCATCTAC | 1.24 RPM ratio (pull-down/input)
GATGATTGTTCTCCCAGCTGATGAATTGTTCGAGTCGAGTAAACAAATTTTCCTAATCTTTCTGTTCAAGCGCCATCTAC | 1.05 RPM ratio (pull-down/input)
GATGATTGTTCTCCCAGCTGATGAATTTTTTAGCTCGAGTAAACAAATTTTCCTAATCTTTCTGTTCAAGCGCCATCTAC | 0.853 RPM ratio (pull-down/input)
GATGATTGTTCTCCCAGCTGATGAATTGTTGTTTTCGAGTAAACAAATTTTCCTAATCTTTCTGTTCAAGCGCCATCTAC | 3.52 RPM ratio (pull-down/input)
GATGATTGTTCTCCCAGCTGATGAATTTACCATCTCGAGTAAACAAATTTTCCTAATCTTTCTGTTCAAGCGCCATCTAC | 1.19 RPM ratio (pull-down/input)
GATGATTGTTCTCCCAGCTGATGAATTCAGCACATCGAGTAAACAAATTTTCCTAATCTTTCTGTTCAAGCGCCATCTAC | 0.96 RPM ratio (pull-down/input)
GATGATTGTTCTCCCAGCTGATGAATTTAGGACGTCGAGTAAACAAATTTTCCTAATCTTTCTGTTCAAGCGCCATCTAC | 0.956 RPM ratio (pull-down/input)
GATGATTGTTCTCCCAGCTGATGAATTCTTTATGTCGAGTAAACAAATTTTCCTAATCTTTCTGTTCAAGCGCCATCTAC | 1.04 RPM ratio (pull-down/input)
GATGATTGTTCTCCCAGCTGATGAATTTGATGACTCGAGTAAACAAATTTTCCTAATCTTTCTGTTCAAGCGCCATCTAC | 0.974 RPM ratio (pull-down/input)
GATGATTGTTCTCCCAGCTGATGAATTGCGTACCTCGAGTAAACAAATTTTCCTAATCTTTCTGTTCAAGCGCCATCTAC | 1.09 RPM ratio (pull-down/input)
GATGATTGTTCTCCCAGCTGATGAATTTGTTGTATCGAGTAAACAAATTTTCCTAATCTTTCTGTTCAAGCGCCATCTAC | 2.21 RPM ratio (pull-down/input)
GATGATTGTTCTCCCAGCTGATGAATTATTTGCATCGAGTAAACAAATTTTCCTAATCTTTCTGTTCAAGCGCCATCTAC | 1.89 RPM ratio (pull-down/input)
GATGATTGTTCTCCCAGCTGATGAATTAATTCCTTCGAGTAAACAAATTTTCCTAATCTTTCTGTTCAAGCGCCATCTAC | 0.955 RPM ratio (pull-down/input)
GATGATTGTTCTCCCAGCTGATGAATTATGACAATCGAGTAAACAAATTTTCCTAATCTTTCTGTTCAAGCGCCATCTAC | 1.38 RPM ratio (pull-down/input)

Sequence | binding signal
GATGATTGTTCTCCCAGCTGATGAATTTGTAACATCGAGTAAACAAATTTTCCTAATCTTTCTGTTCAAGCGCCATCTAC | 1.45 RPM ratio (pull-down/input)
GATGATTGTTCTCCCAGCTGATGAATTAATGTTATCGAGTAAACAAATTTTCCTAATCTTTCTGTTCAAGCGCCATCTAC | 1.95 RPM ratio (pull-down/input)
GATGATTGTTCTCCCAGCTGATGAATTAATGTTGTCGAGTAAACAAATTTTCCTAATCTTTCTGTTCAAGCGCCATCTAC | 2.64 RPM ratio (pull-down/input)
GATGATTGTTCTCCCAGCTGATGAATTAAACAAATCGAGTAAACAAATTTTCCTAATCTTTCTGTTCAAGCGCCATCTAC | 2.02 RPM ratio (pull-down/input)
GATGATTGTTCTCCCAGCTGATGAATTGTTTGCATCGAGTAAACAAATTTTCCTAATCTTTCTGTTCAAGCGCCATCTAC | 2.26 RPM ratio (pull-down/input)
GATGATTGTTCTCCCAGCTGATGAATTACGTAAATCGAGTAAACAAATTTTCCTAATCTTTCTGTTCAAGCGCCATCTAC | 1.34 RPM ratio (pull-down/input)
GATGATTGTTCTCCCAGCTGATGAATTTTTGCACTCGAGTAAACAAATTTTCCTAATCTTTCTGTTCAAGCGCCATCTAC | 0.891 RPM ratio (pull-down/input)
GATGATTGTTCTCCCAGCTGATGAATTGGTAGGCTCGAGTAAACAAATTTTCCTAATCTTTCTGTTCAAGCGCCATCTAC | 0.819 RPM ratio (pull-down/input)
GATGATTGTTCTCCCAGCTGATGAATTTGTACGCTCGAGTAAACAAATTTTCCTAATCTTTCTGTTCAAGCGCCATCTAC | 1.13 RPM ratio (pull-down/input)
GATGATTGTTCTCCCAGCTGATGAATTCTTGTATTCGAGTAAACAAATTTTCCTAATCTTTCTGTTCAAGCGCCATCTAC | 1.72 RPM ratio (pull-down/input)
GATGATTGTTCTCCCAGCTGATGAATTCAGACGTTCGAGTAAACAAATTTTCCTAATCTTTCTGTTCAAGCGCCATCTAC | 0.787 RPM ratio (pull-down/input)
GATGATTGTTCTCCCAGCTGATGAATTATAAAAATCGAGTAAACAAATTTTCCTAATCTTTCTGTTCAAGCGCCATCTAC | 1.08 RPM ratio (pull-down/input)
GATGATTGTTCTCCCAGCTGATGAATTCTCAGGGTCGAGTAAACAAATTTTCCTAATCTTTCTGTTCAAGCGCCATCTAC | 0.745 RPM ratio (pull-down/input)
GATGATTGTTCTCCCAGCTGATGAATTCTGAACATCGAGTAAACAAATTTTCCTAATCTTTCTGTTCAAGCGCCATCTAC | 0.898 RPM ratio (pull-down/input)
GATGATTGTTCTCCCAGCTGATGAATTTCTCTAGTCGAGTAAACAAATTTTCCTAATCTTTCTGTTCAAGCGCCATCTAC | 0.844 RPM ratio (pull-down/input)
GATGATTGTTCTCCCAGCTGATGAATTATTTGCTTCGAGTAAACAAATTTTCCTAATCTTTCTGTTCAAGCGCCATCTAC | 1.56 RPM ratio (pull-down/input)
GATGATTGTTCTCCCAGCTGATGAATTCTGTTGATCGAGTAAACAAATTTTCCTAATCTTTCTGTTCAAGCGCCATCTAC | 2.26 RPM ratio (pull-down/input)
GATGATTGTTCTCCCAGCTGATGAATTGAGTGGCTCGAGTAAACAAATTTTCCTAATCTTTCTGTTCAAGCGCCATCTAC | 0.823 RPM ratio (pull-down/input)
GATGATTGTTCTCCCAGCTGATGAATTGTTAGTTTCGAGTAAACAAATTTTCCTAATCTTTCTGTTCAAGCGCCATCTAC | 1.7 RPM ratio (pull-down/input)
GATGATTGTTCTCCCAGCTGATGAATTTGTTTGCTCGAGTAAACAAATTTTCCTAATCTTTCTGTTCAAGCGCCATCTAC | 2.43 RPM ratio (pull-down/input)
GATGATTGTTCTCCCAGCTGATGAATTGCCAATGTCGAGTAAACAAATTTTCCTAATCTTTCTGTTCAAGCGCCATCTAC | 0.943 RPM ratio (pull-down/input)
